# Data reported in the supplement of paper PMC9262897, “Low-cost anti-mycobacterial drug discovery using engineered E. coli” (Nature Communications, 2022).
# Where a name gives a salt, the structure may show the parent alone. ± gives the standard deviation of the averaged measurements.
# What was measured:
# Test in all cases: growth (OD600 after 10 h); higher = more growth (less inhibition)
# [1] = tested on: E. coli TESEC Alr+ wild-type control; details: compound 0.1 mM; raw OD600 reference: median of DMSO wells 0.241, cell-free background 0.041
# Experimental: (§1)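 TESEC Mtb Alr E. coli, or the Alr+ wild-type control, in 384-well plates with Prestwick library compounds at 0.1 mM and 1% DMSO, across arabinose induction levels of 1E3 to 1E7 nM. Growth is read as OD600 after 10 h at 37 °C in triplicate biological replicates.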
# E. coli TESEC Mtb Alr [2] = details: compound 0.1 mM
# Experimental: as §1
# E. coli TESEC Mtb Asd = details: compound 0.1 mM
# Experimental: (§2)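 TESEC E. coli strains in which the native enzyme is deleted and replaced by arabinose-inducible Mtb Asd, DapB, CysH or TrpD, each grown in its selective medium. Strains were screened against the Prestwick library at 0.1 mM and 1% DMSO in 384-well format at low and high arabinose induction. Growth is read as OD600 after 10 h in triplicate.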
# E. coli TESEC Mtb DapB = details: compound 0.1 mM
# Experimental: as §2
# [3] = tested on: E. coli TESEC Alr+ wild-type control; details: compound 0.1 mM; raw OD600 reference: median of DMSO wells 0.49, cell-free background 0.052
# Experimental: (§3)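 TESEC Mtb Alr E. coli (ΔaraC ΔtolC ΔentC Δalr ΔdadX, arabinose-inducible Mtb Alr) or the Alr+ wild-type control strain, grown in defined M9-fructose medium without D-alanine in 96-well plates with Prestwick library compounds at 0.1 mM and 1% DMSO. Low Alr induction is 0.1 µM arabinose and high induction is 10 mM arabinose.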
# E. coli TESEC Mtb Alr [4] = details: compound 0.1 mM; remark: listed apart in the source
# Experimental: as §3
# [5] = arabinose 1000 nM, raw OD600 reference: median of DMSO wells 0.294, cell-free background 0.041
# [6] = arabinose 10000 nM, raw OD600 reference: median of DMSO wells 0.264, cell-free background 0.041
# [7] = arabinose 100000 nM, raw OD600 reference: median of DMSO wells 0.201, cell-free background 0.041
# [8] = arabinose 1000000 nM, raw OD600 reference: median of DMSO wells 0.193, cell-free background 0.041
# [9] = arabinose 10000000 nM, raw OD600 reference: median of DMSO wells 0.146, cell-free background 0.041
# [10] = arabinose induction (level): High, raw OD600 reference: median of DMSO wells 0.331, cell-free background 0.041
# [11] = arabinose induction (level): Low, raw OD600 reference: median of DMSO wells 0.417, cell-free background 0.041
# [12] = arabinose induction (level): High, raw OD600 reference: median of DMSO wells […], cell-free background 0.041
# [13] = arabinose induction (level): Low, raw OD600 reference: median of DMSO wells 0.227, cell-free background 0.041
# [14] = arabinose 100 nM, raw OD600 reference: median of DMSO wells 0.413, cell-free background 0.052
# [15] = arabinose 10000000 nM, raw OD600 reference: median of DMSO wells […], cell-free background 0.052
Structure (SMILES),growth [1],growth (E. coli TESEC Mtb Alr [2]; [5]),growth (E. coli TESEC Mtb Alr [2]; [6]),growth (E. coli TESEC Mtb Alr [2]; [7]),growth (E. coli TESEC Mtb Alr [2]; [8]),growth (E. coli TESEC Mtb Alr [2]; [9]),growth (E. coli TESEC Mtb Asd; [10]),growth (E. coli TESEC Mtb Asd; [11]),growth (E. coli TESEC Mtb DapB; [12]),growth (E. coli TESEC Mtb DapB; [13]),growth [3],growth (E. coli TESEC Mtb Alr [4]; [14]),growth (E. coli TESEC Mtb Alr [4]; [15])
COc1cc(OC)c(C(=O)CCCN2CCCC2)c(OC)c1 [Buflomedil hydrochloride],0.238 ± 0.0082,0.296 ± 0.0094,0.269 ± 0.0091,0.201 ± 0.04,0.189 ± 0.0075,0.146 ± 0.0076,0.274 ± 0.033,0.335 ± 0.064,0.166 ± 0.041,0.188 ± 0.01,0.642 ± 0.053,0.407 ± 0.0067,0.345 ± 0.0037
CN(C)C(=N)NC(=N)N [Metformin hydrochloride],0.253 ± 0.0099,0.281 ± 0.026,0.258 ± 0.0057,0.238 ± 0.03,0.178 ± 0.0068,0.145 ± 0.0029,0.372 ± 0.032,0.404 ± 0.032,0.218 ± 0.037,0.235 ± 0.043,0.447 ± 0.052,0.404 ± 0.015,0.349 ± 0.032
NS(=O)(=O)c1cc(Cl)c(Cl)c(S(N)(=O)=O)c1 [Dichlorphenamide],0.25 ± 0.0031,0.298 ± 0.012,0.2704 ± 0.0016,0.211 ± 0.027,0.186 ± 0.011,0.131 ± 0.0026,0.312 ± 0.027,0.456 ± 0.038,0.213 ± 0.007,0.256 ± 0.026,0.443 ± 0.011,0.402 ± 0.017,0.399 ± 0.032
CCC1(c2ccccc2)NC(=O)N(C)C1=O (stereo not given) [Mephenytoin],0.249 ± 0.0037,0.299 ± 0.0081,0.287 ± 0.011,0.201 ± 0.014,0.204 ± 0.013,0.152 ± 0.0052,0.235 ± 0.029,0.328 ± 0.072,0.184 ± 0.013,0.24 ± 0.037,0.501 ± 0.091,0.427 ± 0.0055,0.31 ± 0.011
CN[C@H](CC(C)C)C(=O)N[C@H]1C(=O)N[C@@H](CC(N)=O)C(=O)N[C@H]2C(=O)N[C@H]3C(=O)N[C@H](C(=O)N[C@H](C(=O)O)c4cc(O)cc(O)c4-c4cc3ccc4O)[C@H](O)c3ccc(c(Cl)c3)Oc3cc2cc(c3O[C@@H]2O[C@H](CO)[C@@H](O)[C@H](O)[C@H]2O[C@H]2C[C@](C)(N)[C@H](O)[C@H](C)O2)Oc2ccc(cc2Cl)[C@H]1O [Vancomycin hydrochloride],0.0502 ± 0.0016,0.084 ± 0.073,0.03873 ± 0.00032,0.0413 ± 0.0026,0.0388 ± 0.00044,0.0471 ± 0.0044,0.0662 ± 0.0062,0.0563 ± 0.011,0.0659 ± 0.0035,0.0604 ± 0.0036,0.0581 ± 0.0048,0.217 ± 0.15,0.0507 ± 0.00062
Nc1nc(=O)n([C@@H]2CS[C@H](CO)O2)cc1F [(-)-Emtricitabine],0.238 ± 0.0098,0.285 ± 0.0065,0.248 ± 0.0044,0.254 ± 0.061,0.172 ± 0.0027,0.147 ± 0.005,0.291 ± 0.092,0.419 ± 0.09,0.192 ± 0.024,0.218 ± 0.011,0.572 ± 0.0088,0.412 ± 0.0087,0.337 ± 0.012
CN[C@@H]1[C@H](O[C@H]2[C@H](O[C@H]3[C@H](O)[C@@H](O)[C@H](NC(=N)N)[C@@H](O)[C@@H]3NC(=N)N)O[C@@H](C)[C@]2(O)CO)O[C@@H](CO)[C@H](O)[C@H]1O [Dihydrostreptomycin sulfate],0.041 ± 0.0011,0.0419 ± 0.0011,0.03877 ± 0.00012,0.0454 ± 0.0053,0.0395 ± 0.0004,0.0485 ± 0.0005,0.0488 ± 0.00072,0.0499 ± 0.0017,0.0489 ± 0.00049,0.0483 ± 0.00061,0.0605 ± 0.0073,0.0553 ± 0.0036,0.0534 ± 0.00091
CC1CCc2c(N3CCC(O)CC3)c(F)cc3c(=O)c(C(=O)O)cn1c23 (stereo not given) [Nadifloxacin],0.04253 ± 5.8e-05,0.04043 ± 0.00023,0.0418 ± 0.0029,0.0437 ± 0.005,0.03983 ± 0.00031,0.04117 ± 0.00023,0.0522 ± 0.007,0.0485 ± 0.0008,0.0495 ± 0.00066,0.0498 ± 0.0021,0.0538 ± 0.0013,0.0535 ± 0.00072,0.05197 ± 5.8e-05
CC[C@H]1OC(=O)[C@H](C)[C@@H](O[C@H]2C[C@@](C)(OC)[C@@H](O)[C@H](C)O2)[C@H](C)[C@@H](O[C@@H]2O[C@H](C)C[C@H](N(C)C)[C@H]2O)[C@](C)(OC)C[C@@H](C)C(=O)[C@H](C)[C@@H](O)[C@]1(C)O [Clarithromycin],0.0414 ± 0.00036,0.0421 ± 0.00026,0.04 ± 0.00071,0.0426 ± 0.00059,0.041 ± 0.0018,0.0437 ± 0.0036,0.0608 ± 0.013,0.0537 ± 0.0096,0.061 ± 0.0028,0.0632 ± 0.0078,0.055 ± 0.00044,0.0576 ± 0.0015,0.0524 ± 0.00061
CN(C(=O)C(Cl)Cl)c1ccc(OC(=O)c2ccco2)cc1 [Diloxanide furoate],0.185 ± 0.0099,0.264 ± 0.018,0.256 ± 0.01,0.169 ± 0.0067,0.172 ± 0.0079,0.167 ± 0.004,0.366 ± 0.011,0.353 ± 0.024,0.2046 ± 0.0011,0.21 ± 0.02,0.609 ± 0.087,0.415 ± 0.016,0.374 ± 0.025
CN(C)CCN(Cc1ccccc1)c1ccccn1 [Tripelennamine hydrochloride],0.203 ± 0.0015,0.281 ± 0.0071,0.254 ± 0.0058,0.181 ± 0.0046,0.184 ± 0.003,0.133 ± 0.004,0.232 ± 0.055,0.329 ± 0.1,0.177 ± 0.0099,0.209 ± 0.027,0.537 ± 0.091,0.406 ± 0.0074,0.307 ± 0.0053
COc1ccc(CN2CCN(C(c3ccc(F)cc3)c3ccc(F)cc3)CC2)c(OC)c1OC [Lomerizine hydrochloride],0.119 ± 0.0034,0.126 ± 0.0034,0.0765 ± 0.0014,0.137 ± 0.0039,0.05757 ± 0.00049,0.0717 ± 0.0016,0.0685 ± 0.0042,0.0562 ± 0.0023,0.0966 ± 0.0085,0.0956 ± 0.013,0.233 ± 0.0047,0.248 ± 0.018,0.0708 ± 0.013
NCc1ccccc1CC(=O)N[C@@H]1C(=O)N2C(C(=O)O)=C(CSc3nnnn3CC(=O)O)CS[C@H]12 [Ceforanide],0.3 ± 0.0032,0.324 ± 0.0083,0.167 ± 0.0036,0.238 ± 0.016,0.161 ± 0.0024,0.206 ± 0.0071,0.244 ± 0.01,0.315 ± 0.033,0.182 ± 0.012,0.242 ± 0.012,0.501 ± 0.055,0.108 ± 0.033,0.303 ± 0.024
CO/N=C(\C(=O)N[C@@H]1C(=O)N2C(C(=O)OC(C)OC(C)=O)=C(COC(N)=O)CS[C@H]12)c1ccco1 (stereo not given in full) [Cefuroxime axetil],0.148 ± 0.0057,0.115 ± 0.007,0.0663 ± 0.0028,0.124 ± 0.0033,0.166 ± 0.0066,0.158 ± 0.006,0.246 ± 0.023,0.316 ± 0.011,0.196 ± 0.022,0.215 ± 0.057,0.427 ± 0.051,0.059 ± 0.0076,0.257 ± 0.011
C#CCN(C)CCCOc1ccc(Cl)cc1Cl [Clorgyline hydrochloride],0.14 ± 0.0066,0.168 ± 0.0046,0.175 ± 0.0062,0.174 ± 0.0076,0.0744 ± 0.0031,0.133 ± 0.011,0.25 ± 0.093,0.21 ± 0.04,0.158 ± 0.013,0.208 ± 0.016,0.458 ± 0.027,0.392 ± 0.0072,0.222 ± 0.016
